Data taken from ChEMBL document CHEMBL3988442, “University of Dundee, Small-Polar-MMV Screening Library” (2021).
For some of these results: Measured potencies and affinities stand elsewhere.

Tests used:
Set-up in all cases: scale not given: direction of the effect not stated beside the values
[1] = molecular target: Protein translocase subunit SecA (Escherichia coli (strain K12)) (UniProt P10408); experiment: Assay to Identify E. coli SecA ATPase Inhibitors; assay type: functional; conditions: 30 µM
Sequence of Protein translocase subunit SecA (Escherichia coli (strain K12)) (P10408 whole entry): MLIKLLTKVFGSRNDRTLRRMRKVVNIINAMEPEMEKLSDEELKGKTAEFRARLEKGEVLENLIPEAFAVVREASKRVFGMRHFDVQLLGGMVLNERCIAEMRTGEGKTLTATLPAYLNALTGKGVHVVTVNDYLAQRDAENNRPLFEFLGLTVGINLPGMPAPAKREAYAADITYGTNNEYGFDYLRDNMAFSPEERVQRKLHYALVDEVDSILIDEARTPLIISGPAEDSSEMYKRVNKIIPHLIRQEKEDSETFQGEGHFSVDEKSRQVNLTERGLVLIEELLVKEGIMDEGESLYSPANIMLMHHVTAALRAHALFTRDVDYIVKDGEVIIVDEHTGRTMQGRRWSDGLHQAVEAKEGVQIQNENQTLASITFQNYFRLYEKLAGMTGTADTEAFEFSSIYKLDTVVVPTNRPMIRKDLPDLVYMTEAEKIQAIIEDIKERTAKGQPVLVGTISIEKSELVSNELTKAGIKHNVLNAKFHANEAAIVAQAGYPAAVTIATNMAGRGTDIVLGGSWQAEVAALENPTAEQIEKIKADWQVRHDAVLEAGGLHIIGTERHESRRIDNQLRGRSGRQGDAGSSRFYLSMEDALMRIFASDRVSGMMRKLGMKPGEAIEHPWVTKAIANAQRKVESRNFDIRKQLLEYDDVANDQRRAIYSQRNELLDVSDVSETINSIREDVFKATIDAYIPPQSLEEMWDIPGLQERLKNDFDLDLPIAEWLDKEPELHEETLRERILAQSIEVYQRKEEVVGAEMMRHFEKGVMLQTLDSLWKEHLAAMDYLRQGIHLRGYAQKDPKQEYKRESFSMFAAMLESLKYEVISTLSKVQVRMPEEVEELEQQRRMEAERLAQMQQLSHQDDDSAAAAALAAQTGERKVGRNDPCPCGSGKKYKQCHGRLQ

[2] = molecular target: T1, Ubiquitin-activating enzyme e1, putative (Leishmania donovani (strain BPK282A1)) (UniProt E9BSI1); experiment: Leishmania donovani Ubiquitin Activating Enzyme (LdE1); assay type: functional; conditions: 30 µM
T1 sequence (whole entry): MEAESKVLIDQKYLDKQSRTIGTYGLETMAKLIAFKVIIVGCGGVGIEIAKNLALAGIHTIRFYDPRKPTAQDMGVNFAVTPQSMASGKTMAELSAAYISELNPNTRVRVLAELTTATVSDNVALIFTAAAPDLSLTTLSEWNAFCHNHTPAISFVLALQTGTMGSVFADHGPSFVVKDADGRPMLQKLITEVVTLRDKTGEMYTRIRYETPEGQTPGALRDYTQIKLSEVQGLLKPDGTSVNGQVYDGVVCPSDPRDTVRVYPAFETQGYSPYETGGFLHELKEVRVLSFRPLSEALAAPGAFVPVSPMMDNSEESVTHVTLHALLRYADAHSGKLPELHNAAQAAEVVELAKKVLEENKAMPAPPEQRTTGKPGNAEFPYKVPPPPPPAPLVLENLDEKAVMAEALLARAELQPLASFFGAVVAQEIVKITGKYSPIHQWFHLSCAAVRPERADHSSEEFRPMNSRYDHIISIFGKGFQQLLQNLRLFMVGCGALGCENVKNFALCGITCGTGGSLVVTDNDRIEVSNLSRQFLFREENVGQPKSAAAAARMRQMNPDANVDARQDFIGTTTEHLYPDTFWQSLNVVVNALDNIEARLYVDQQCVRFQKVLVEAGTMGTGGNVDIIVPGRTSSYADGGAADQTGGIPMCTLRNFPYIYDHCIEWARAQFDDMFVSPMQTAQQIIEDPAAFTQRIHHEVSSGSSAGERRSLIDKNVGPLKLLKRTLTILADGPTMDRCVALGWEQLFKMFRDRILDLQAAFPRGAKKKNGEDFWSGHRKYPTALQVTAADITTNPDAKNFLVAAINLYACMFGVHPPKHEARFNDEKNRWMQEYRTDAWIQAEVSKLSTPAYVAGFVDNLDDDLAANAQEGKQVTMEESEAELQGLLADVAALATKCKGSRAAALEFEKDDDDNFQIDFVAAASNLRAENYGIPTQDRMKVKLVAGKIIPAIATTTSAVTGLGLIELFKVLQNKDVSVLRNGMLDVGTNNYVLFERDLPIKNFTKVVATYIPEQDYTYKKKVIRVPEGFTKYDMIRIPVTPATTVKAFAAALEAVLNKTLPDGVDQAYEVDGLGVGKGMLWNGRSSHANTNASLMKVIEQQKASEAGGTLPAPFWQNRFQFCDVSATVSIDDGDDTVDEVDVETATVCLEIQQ

[3] = molecular target: AMP-activated protein kinase, AMPK (Homo sapiens) (UniProt P54646+O43741+P54619+Q9UGJ0+Q9Y478+Q13131+Q9UGI9); experiment: AMP-dependent Kinase enzyme assay. An in vitro enzyme assay that detects ADP turnover that is directly proportional to AMPK activity. This uses naive AMPK that is activated during the assay with MK-8722; assay type: functional; conditions: 30 µM
[4] = molecular target: Sialic acid-binding Ig-like lectin 9 (Homo sapiens) (UniProt Q9Y336); experiment: Hs-Siglec9 ALPHAscreen SOP 20170721; conditions: 10 µM
Sequence of Sialic acid-binding Ig-like lectin 9 (Homo sapiens) (Q9Y336 whole entry): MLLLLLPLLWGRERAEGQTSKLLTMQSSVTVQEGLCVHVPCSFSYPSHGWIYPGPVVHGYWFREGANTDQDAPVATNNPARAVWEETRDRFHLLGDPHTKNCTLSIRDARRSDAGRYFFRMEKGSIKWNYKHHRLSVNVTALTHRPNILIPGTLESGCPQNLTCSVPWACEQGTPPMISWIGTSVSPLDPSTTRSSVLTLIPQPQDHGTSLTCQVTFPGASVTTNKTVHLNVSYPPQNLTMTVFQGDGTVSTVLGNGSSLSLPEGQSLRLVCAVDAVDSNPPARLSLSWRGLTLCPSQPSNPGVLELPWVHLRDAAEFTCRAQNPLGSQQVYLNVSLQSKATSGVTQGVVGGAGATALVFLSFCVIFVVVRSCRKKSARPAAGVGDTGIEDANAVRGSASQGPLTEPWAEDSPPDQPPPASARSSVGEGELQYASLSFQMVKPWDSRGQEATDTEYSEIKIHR

[5] = test system: Trypanosoma cruzi; experiment: Trypanosoma cruzi phosphomannomutase and mannose-1-phosphate guanylyltransferase assay; assay type: functional; conditions: 10 µM
[6] = molecular target: T2, Arginase-2, mitochondrial (Homo sapiens) (UniProt P78540); experiment: in vitro enzyme assay to detect the production of urea directly proportional to the activity of Arginase II; assay type: functional; conditions: 33.3 µM; also: in the data most compounds retested in dose-response had high values
T2 sequence (whole entry): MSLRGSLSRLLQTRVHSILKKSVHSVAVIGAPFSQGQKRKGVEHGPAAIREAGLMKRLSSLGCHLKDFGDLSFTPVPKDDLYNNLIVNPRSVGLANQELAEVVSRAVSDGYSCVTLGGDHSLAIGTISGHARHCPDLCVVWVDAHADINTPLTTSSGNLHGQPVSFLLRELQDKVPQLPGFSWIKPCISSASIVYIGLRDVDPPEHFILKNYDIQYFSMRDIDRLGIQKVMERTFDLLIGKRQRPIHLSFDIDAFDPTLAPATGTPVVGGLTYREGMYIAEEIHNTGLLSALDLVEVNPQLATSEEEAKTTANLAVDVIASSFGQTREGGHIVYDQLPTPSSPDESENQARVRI

[7] = molecular target: T3, Proteasome subunit beta (Trypanosoma cruzi) (UniProt O96673); experiment: Trypanosoma cruzi proteasome chymotrypsin-like activity (TcProtChymo) assay.; also: in the data most compounds retested in dose-response had high values; assay type: functional; conditions: 9.37 µM
T3 sequence (whole entry): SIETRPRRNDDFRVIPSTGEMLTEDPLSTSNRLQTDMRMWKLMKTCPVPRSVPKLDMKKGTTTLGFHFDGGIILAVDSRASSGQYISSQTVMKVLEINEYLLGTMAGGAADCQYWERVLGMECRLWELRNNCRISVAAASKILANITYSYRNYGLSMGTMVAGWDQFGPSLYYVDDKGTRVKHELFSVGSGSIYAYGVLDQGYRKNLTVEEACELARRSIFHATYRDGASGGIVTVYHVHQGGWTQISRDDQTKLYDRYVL

[8] = species on record: Homo sapiens; experiment: To identify inhibition of the IFN signalling (Jak-Stat) pathway via expression of an eGFP reporter gene under the control of an IFN-stimulated response element (ISRE) containing MxA promoter.; assay type: functional; conditions: 30 µM
[9] = molecular target: T4, Tyrosyl-tRNA synthetase, putative (Trypanosoma cruzi (strain CL Brener)) (UniProt Q4DSP6); experiment: Trypanosoma cruzi tyrosyl tRNA synthetase (TcYRS) _High Tyrosine SOP; assay type: functional; conditions: 30 µM; also: in the data most compounds retested in dose-response had high values
T4 sequence (whole entry): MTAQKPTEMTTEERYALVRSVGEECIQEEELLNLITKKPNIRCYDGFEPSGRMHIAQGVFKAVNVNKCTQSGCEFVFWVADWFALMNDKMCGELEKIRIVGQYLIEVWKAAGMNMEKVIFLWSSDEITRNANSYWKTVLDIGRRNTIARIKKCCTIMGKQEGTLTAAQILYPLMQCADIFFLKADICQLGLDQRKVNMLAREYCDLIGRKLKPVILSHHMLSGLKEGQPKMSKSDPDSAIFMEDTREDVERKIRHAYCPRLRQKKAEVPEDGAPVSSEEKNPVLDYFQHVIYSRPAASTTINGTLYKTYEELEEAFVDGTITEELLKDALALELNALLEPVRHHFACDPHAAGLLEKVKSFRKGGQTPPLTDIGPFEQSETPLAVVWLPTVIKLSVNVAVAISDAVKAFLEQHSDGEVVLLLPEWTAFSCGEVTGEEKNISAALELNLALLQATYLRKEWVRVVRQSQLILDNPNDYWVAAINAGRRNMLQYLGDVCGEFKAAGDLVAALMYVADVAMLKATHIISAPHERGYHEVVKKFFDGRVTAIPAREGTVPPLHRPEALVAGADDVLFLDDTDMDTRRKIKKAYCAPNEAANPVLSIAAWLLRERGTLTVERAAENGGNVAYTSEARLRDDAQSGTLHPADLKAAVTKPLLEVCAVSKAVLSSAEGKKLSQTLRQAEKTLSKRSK

[10] = molecular target: T4, Tyrosyl-tRNA synthetase, putative (Trypanosoma cruzi (strain CL Brener)); experiment: Trypanosoma cruzi tyrosyl tRNA synthetase (TcYRS) SOP; assay type: functional; conditions: 30 µM
[11] = molecular target: Chromo domain-containing protein 1 (Saccharomyces cerevisiae (strain ATCC 204508 / S288c) (Baker's yeast)) (UniProt P32657); experiment: ScCHD-1 Enzyme Inhibition Assay; assay type: functional; conditions: 30 µM; also: in the data most compounds retested in dose-response had high values
Sequence of Chromo domain-containing protein 1 (Saccharomyces cerevisiae (strain ATCC 204508 / S288c) (Baker's yeast)) (P32657 whole entry, the tested form may be a part): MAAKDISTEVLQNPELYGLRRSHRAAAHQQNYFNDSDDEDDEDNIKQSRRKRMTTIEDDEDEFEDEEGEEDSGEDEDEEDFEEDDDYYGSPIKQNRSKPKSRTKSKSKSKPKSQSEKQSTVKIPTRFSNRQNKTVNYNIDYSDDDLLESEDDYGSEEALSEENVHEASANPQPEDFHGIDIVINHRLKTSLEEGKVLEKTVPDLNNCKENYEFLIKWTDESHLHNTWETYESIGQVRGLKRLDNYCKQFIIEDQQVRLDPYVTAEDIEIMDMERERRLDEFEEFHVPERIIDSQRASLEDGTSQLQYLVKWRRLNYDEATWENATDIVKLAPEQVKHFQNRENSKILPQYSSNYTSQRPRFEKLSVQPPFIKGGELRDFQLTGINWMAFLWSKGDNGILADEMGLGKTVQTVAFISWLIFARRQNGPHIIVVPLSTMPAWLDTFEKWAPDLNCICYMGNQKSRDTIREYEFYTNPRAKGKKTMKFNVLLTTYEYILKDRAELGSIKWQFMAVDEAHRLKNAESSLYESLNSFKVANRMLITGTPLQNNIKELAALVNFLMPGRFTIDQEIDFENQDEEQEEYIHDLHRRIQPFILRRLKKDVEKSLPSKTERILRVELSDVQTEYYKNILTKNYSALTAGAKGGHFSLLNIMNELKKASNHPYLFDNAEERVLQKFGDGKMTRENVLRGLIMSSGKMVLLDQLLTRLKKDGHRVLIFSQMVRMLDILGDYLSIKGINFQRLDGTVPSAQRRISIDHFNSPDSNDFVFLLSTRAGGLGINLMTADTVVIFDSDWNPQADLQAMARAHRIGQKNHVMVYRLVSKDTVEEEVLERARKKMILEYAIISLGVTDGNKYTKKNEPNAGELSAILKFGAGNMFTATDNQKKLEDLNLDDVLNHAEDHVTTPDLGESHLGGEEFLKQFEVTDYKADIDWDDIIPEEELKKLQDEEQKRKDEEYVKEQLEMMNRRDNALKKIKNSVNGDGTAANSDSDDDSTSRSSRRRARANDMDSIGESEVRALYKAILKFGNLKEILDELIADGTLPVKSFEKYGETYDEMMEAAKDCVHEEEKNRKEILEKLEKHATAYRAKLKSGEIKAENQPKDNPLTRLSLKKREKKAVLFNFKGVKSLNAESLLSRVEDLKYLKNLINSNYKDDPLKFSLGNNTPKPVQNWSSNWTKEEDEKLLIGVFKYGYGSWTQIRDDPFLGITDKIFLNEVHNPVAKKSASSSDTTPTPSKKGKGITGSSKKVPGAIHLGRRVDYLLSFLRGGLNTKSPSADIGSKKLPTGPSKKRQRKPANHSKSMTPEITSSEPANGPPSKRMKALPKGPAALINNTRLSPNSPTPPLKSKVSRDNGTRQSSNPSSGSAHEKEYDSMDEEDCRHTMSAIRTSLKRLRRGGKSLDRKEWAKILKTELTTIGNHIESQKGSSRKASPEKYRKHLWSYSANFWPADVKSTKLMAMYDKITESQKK

Compound	Percent Effect [1]	Percent Effect [2]	Percent Effect [3]	Percent Effect [4]	Percent Effect [5]	Percent Effect [6]	Percent Effect [7]	Percent Effect [8]	Percent Effect [9]	Percent Effect [10]	Percent Effect [11]
CCCc1nc(CN2CCCC2Cn2cncn2)cs1 (stereo unspecified)	-3.84%	12.7%	-5.8%	9.38%	3.87%	-24.3%	5.98%	4.39%	10.3%	24.1%	-3.42%
c1cnn(CC2CN(Cc3nc(-c4ccsc4)no3)CCO2)c1 (stereo unspecified)	-2.55%	10.5%	-2.23%	16.5%	-1.13%	0.766%	-2.34%	6.35%	1.47%	9.76%	0.902%
Cc1cnn(CCNCc2ccc(F)cc2Cl)c1	-3.52%	8.11%	-1.08%	10.9%	-1.02%	0.554%	10.9%	-9.92%	1.98%	13.4%	1.6%
O=C1CC(c2ccccc2)c2c(n3ccsc3nc2=O)N1 (stereo unspecified)	-4.74%	17.3%	-7.29%	1.39%	2.16%	-6.87%	13.3%	5.81%	5.29%	15.4%	-7.95%
C[C@@H]1CN(C2(C(=O)N3CCOCC3)Cc3ccccc3C2)C[C@H](C)O1	-4.17%	-37.5%	-3.25%	0.729%	0.875%	1.77%	8.6%	-18.6%	5.26%	7.69%	-3.31%
CC(O)CN1CCC(CNCc2cccc(C(N)=O)c2)CC1 (stereo unspecified)	-1.81%	18.9%	-22.5%	11%	3.11%	-6.01%	6.67%	10.6%	8.37%	16.1%	-10%
CCCc1n[nH]c(C2CN(CCn3cccn3)CCO2)n1 (stereo unspecified)	-6.25%	-4.17%	-1.07%	-3.33%	2.04%	2.21%	11.9%	-12.6%	2.1%	0%	-1.2%
COc1cc(CNCc2ccnc(N3CCOCC3)c2)cc(Cl)c1OC	-5.46%	16.2%	-4.43%	13.4%	0.0943%	-5.21%	3.78%	27.8%	5.42%	18.5%	-8.15%
OCCn1cc(CN2CCN(CCOc3ccccc3)CC2)cn1	-4.31%	8.11%	-1.96%	0.413%	-4.36%	1.29%	11.3%	3.13%	2.97%	3.66%	-2.48%
COCCNC(=O)[C@H]1CN(Cc2nccs2)C[C@H]2OCC[C@@H]12	-3.36%	16.4%	-2.81%	11.4%	3.17%	2.4%	6.25%	15.8%	5.21%	1.24%	-0.333%
COc1ccc(C(CO)NC(=O)Nc2cccc(C#N)c2)cc1 (stereo unspecified)	-1.84%	16.2%	-2.87%	19.4%	3.86%	-0.952%	15.3%	8.24%	7.94%	17.1%	-9.96%
